PubChem BioAssay (NCI)
The panel holds about 83,000 compounds, 20% with a hit somewhere; the sample as a whole holds those more often.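 Plates (96-well) were seeded with cells, treated with compound at one concentration, and incubated for 48 hours before percent growth was determined.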 Active and inactive are the calls of the source. The calls were made as follows: active = growth percent below 10; inactive = the rest.

System: MDA-MB-468 breast
Experiment: NCI-60 one-dose screen, 48 h (100 = growth as untreated, 0 = no growth, -100 = all killed)
Conditions: 10 µM unless noted

Q: For `CCCNC(=O)Oc1ccc(/C(=C(\C)c2ccccc2)c2ccc(OCCCN(C)C)cc2)cc1`, which growth is on record?
A: 83.4% (inactive)

Q: Which growth does the source give for `Cc1cccc2c1O/C(=C\c1ccc([N+](=O)[O-])o1)C2=O` here?
A: -58.1% (active)

Q: `COC(=O)c1c2c(c(C)[n+]([O-])c1C)C(=O)C=C(NCc1cccc(OC)c1)C2=O` was tested. Which growth did it give?
A: -67.8% (active)

Q: `Nc1ccc2c3c(cccc13)-c1ccccc1-2` was tested. Which growth did it give?
A: 88.6% (inactive)

Q: With `CC(=O)C1C(=O)C(=O)N(c2cccc([N+](=O)[O-])c2)C1=O` (centres undefined) as the compound, how does the growth read?
A: 102% (inactive)

Q: How did the growth turn out when `O=C([C@@H](COCc1ccccc1)N1C(=O)[C@@H](N2C(=O)OC[C@@H]2c2ccccc2)[C@H]1/C=C/c1ccccc1)N1CCC(CCN2CCCCC2)CC1` was run?
A: 64.8% (inactive)

Q: For `c1cc(NCCCCN2CCOCC2)c2ccc3c(ccc4c(NCCN5CCOCC5)ccnc43)c2n1`, which growth is on record?
A: 75.8% (inactive)

Q: How did the growth turn out when `COc1ccc2nc3cc(Cl)ccc3c(N3CCN(c4nccc(NCc5ccccc5)n4)CC3)c2c1` was run?
A: 15% (inactive)

Q: With `CCCCCCCCCCCCCCCC[N+]1(C)CCOCC1` as the compound, how does the growth read?
A: -50.9% (active)

Q: `CCCCCCCCCCCCNC(=O)[C@H]1CSC(c2ccc(OC)c(F)c2)N1` (some centres undefined) was tested. Which growth did it give?
A: -81.4% (active)

Q: With `CCn1c2ccccc2c2cc(NC(=O)Nc3ccc([N+](=O)[O-])cc3C)ccc21` as the compound, how does the growth read?
A: 7.62% (active)

Q: How did the growth turn out when `Cc1ccc2nc3[nH]c(=O)[nH]c(=O)c3c(N)c2c1` was run?
A: 88.3% (inactive)

Q: `CC(=O)Oc1cccc(S(=O)(=O)n2cc(C(=O)C(=O)Nc3ccncc3)c3ccccc32)c1` was tested. Which growth did it give?
A: 7.5% (active)

Q: How did the growth turn out when `CN(C)C/C=C/C(=O)Nc1cc2c(Nc3ccc(F)c(Cl)c3F)ncnc2cc1OCCOC(F)F` was run?
A: -40.8% (active)
